# Experimental data reported in the supplement of paper PMC3545927.
# The other results are listed elsewhere or left out. The hit rate among all sequences tested is not known here.
# Biological target: furin, P09958
# Assay: furin cleavage Z-score vs untreated control; higher = more cleavage, active = 3.5 or more, inactive = 1 or less, 8 variable residues between constant flanks
# Procedure, shortened: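 Cleavage by purified furin was measured on 8-mer peptides fused to a cDNA oligonucleotide and held on magnetic beads by their N-terminus. Reactions (0.01 ml, 1:10 enzyme:substrate) ran 7.5, 15 or 30 min in 50 mM HEPES pH 7.5 with CaCl2 and NaCl. Released DNA was adapter-tagged by PCR and sequenced, with read counts giving abundance. Log counts versus furin-free reactions were lowess-adjusted and scaled by median absolute deviation to give the cleavage Z-score.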
# Sequence of furin, P09958 (P09958 whole entry): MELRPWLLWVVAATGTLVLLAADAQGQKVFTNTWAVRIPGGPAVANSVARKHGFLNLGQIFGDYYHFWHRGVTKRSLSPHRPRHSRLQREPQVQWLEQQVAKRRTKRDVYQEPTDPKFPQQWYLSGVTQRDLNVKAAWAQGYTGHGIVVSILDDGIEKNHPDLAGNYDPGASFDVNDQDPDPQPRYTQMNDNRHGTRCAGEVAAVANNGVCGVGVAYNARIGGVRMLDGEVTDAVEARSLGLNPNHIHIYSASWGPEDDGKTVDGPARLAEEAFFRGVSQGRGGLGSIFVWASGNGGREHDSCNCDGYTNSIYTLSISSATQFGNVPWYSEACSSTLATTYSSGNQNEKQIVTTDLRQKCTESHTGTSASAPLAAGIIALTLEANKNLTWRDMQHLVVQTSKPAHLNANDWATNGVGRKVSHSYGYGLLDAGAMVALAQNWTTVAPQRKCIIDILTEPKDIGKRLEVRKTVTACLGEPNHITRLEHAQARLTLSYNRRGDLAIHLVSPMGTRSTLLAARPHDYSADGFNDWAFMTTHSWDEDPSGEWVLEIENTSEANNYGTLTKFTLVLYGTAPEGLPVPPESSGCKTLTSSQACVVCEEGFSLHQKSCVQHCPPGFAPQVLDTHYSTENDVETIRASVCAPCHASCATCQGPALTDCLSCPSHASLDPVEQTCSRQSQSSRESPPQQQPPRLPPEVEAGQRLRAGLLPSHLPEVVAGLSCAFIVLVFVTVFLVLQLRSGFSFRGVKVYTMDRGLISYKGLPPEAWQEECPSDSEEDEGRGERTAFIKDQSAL
Sequence,furin cleavage Z-score (7.5 min),furin cleavage Z-score (15 min),furin cleavage Z-score (30 min)
CADIIICDECAGNASASA [HC816],-1.61 (inactive),-0.956 (inactive),0.174 (inactive)
CARQKRIIGGAGNASASA [FS-2754],-1.16 (inactive),-0.537 (inactive),0.0214 (inactive)
CARQIRGLEEAGNASASA [FS-2443],0.837 (inactive),3.93 (active),3.31
CARQKRSIVVAGNASASA [FS-2507],7.83 (active),9.33 (active),8.84 (active)
CARQKREIDVAGNASASA [FS-3035],10.8 (active),12.7 (active),11.5 (active)
CARQIRYSVPAGNASASA [FS-1767],0.304 (inactive),0.942 (inactive),-0.474 (inactive)
CAWLQYFLTRAGNASASA [HC583],-0.459 (inactive),-0.712 (inactive),-0.977 (inactive)
CASWAIKWEYAGNASASA [HC516],-0.904 (inactive),-1.39 (inactive),0.896 (inactive)
CARKRRDTGGAGNASASA [FS-2346],5.14 (active),4.44 (active),2.79
CARKRRSKSRAGNASASA [FS-2272],5.87 (active),6.56 (active),5.23 (active)
CAETKRSINEAGNASASA [FS-2539],-1.27 (inactive),-0.817 (inactive),-0.177 (inactive)
CARKRRSQDGAGNASASA [FS-1858],8.67 (active),10.1 (active),6.23 (active)
CARGLRSIMEAGNASASA [FS-1709],-0.826 (inactive),0.557 (inactive),1.78
CARDQRDKDGAGNASASA [FS-2412],0.132 (inactive),-0.98 (inactive),-1.37 (inactive)
CARAVRSINEAGNASASA [FS-2411],6.03 (active),6.9 (active),7.81 (active)
CATTPCSGSTAGNASASA [HC1938],-0.179 (inactive),-0.988 (inactive),-0.748 (inactive)
CAEVVTETWVAGNASASA [HC153],-0.809 (inactive),-0.763 (inactive),-1.97 (inactive)
CAEDGVNYATAGNASASA [HC240],-0.763 (inactive),-1.25 (inactive),-0.298 (inactive)
CASKSRIKKDAGNASASA [FS-91],7.52 (active),6.56 (active),6.64 (active)
CATERLYVGGAGNASASA [HC1499],0.0385 (inactive),0.416 (inactive),-0.694 (inactive)
CARALRLVDGAGNASASA [FS-2410],-0.828 (inactive),-0.615 (inactive),-0.629 (inactive)
CARKRRLVAPAGNASASA [FS-2216],3.99 (active),5.02 (active),5.53 (active)
CARKRRQSEGAGNASASA [FS-1733],10.4 (active),12.6 (active),8.83 (active)
CALNPREKKDAGNASASA [FS-941],-0.953 (inactive),0.314 (inactive),0.019 (inactive)
CARPKRKVAPAGNASASA [FS-2284],1.89,0.659 (inactive),3.08
CAYPVREKKDAGNASASA [FS-739],-0.917 (inactive),0.614 (inactive),0.838 (inactive)

Sequence,furin cleavage Z-score (7.5 min),furin cleavage Z-score (15 min),furin cleavage Z-score (30 min)
CAKTRRSVDGAGNASASA [FS-2248],6.46 (active),7.09 (active),5.86 (active)
CASYLKGSSGAGNASASA [HC740],-0.0827 (inactive),-0.32 (inactive),-1.27 (inactive)
CAIQRLHGLSAGNASASA [HC1602],-1.82 (inactive),1.34,-0.804 (inactive)
CAWVVTSTWVAGNASASA [HC2148],-0.151 (inactive),0.93 (inactive),-1.01 (inactive)
CARKRRSLGDAGNASASA [FS-2976],11.1 (active),13.3 (active),9.59 (active)
CARTIRSFEGAGNASASA [FS-2240],3.24,4.83 (active),5.83 (active)
CARTNRDMHGAGNASASA [FS-3109],-0.446 (inactive),1.17,-0.99 (inactive)
CACTMLVCGDAGNASASA [HC1526],-1.57 (inactive),-1.58 (inactive),0.193 (inactive)
CARKRRVRKDAGNASASA [FS-1560],8.86 (active),7.9 (active),6.61 (active)
CASKGRRRKDAGNASASA [FS-1656],5.25 (active),6.69 (active),5.72 (active)
CARKRRVLTPAGNASASA [FS-2979],-0.402 (inactive),-0.0349 (inactive),-1.55 (inactive)
CAFKIRMYVGAGNASASA [HC474],-0.697 (inactive),0.386 (inactive),-0.234 (inactive)
CARFGRQDEGAGNASASA [FS-1947],-2.89 (inactive),-0.0904 (inactive),-0.336 (inactive)
CALYFQSGTVAGNASASA [TV3],-1.09 (inactive),-1.65 (inactive),-0.81 (inactive)
CAVFSQMETKAGNASASA [HC648],-1.33 (inactive),-0.992 (inactive),-0.89 (inactive)
CAGYTGDFDSAGNASASA [HC882],0.222 (inactive),-2.26 (inactive),-1.5 (inactive)
CAICESAGVQAGNASASA [HC1532],0.831 (inactive),-0.227 (inactive),-1.02 (inactive)
CARKRRSTNEAGNASASA [FS-2039],13.4 (active),14 (active),10.3 (active)
CARRKRKNKDAGNASASA [FS-1967],-0.815 (inactive),0.207 (inactive),1.06
CARTGRPVEPAGNASASA [FS-2822],-0.133 (inactive),-0.269 (inactive),-0.327 (inactive)
CARKGRNKEIAGNASASA [FS-2687],0.916 (inactive),0.216 (inactive),0.59 (inactive)
CARKRRSTDFAGNASASA [FS-2217],9.58 (active),11.2 (active),9.06 (active)
CARKRKGSDDAGNASASA [FS-2696],1.74,0.267 (inactive),-0.22 (inactive)
CARRNRLRKDAGNASASA [FS-87],7.91 (active),8.84 (active),6.68 (active)
CARRKRLRQDAGNASASA [FS-2780],0.471 (inactive),0.0552 (inactive),1.44
CARKGRCVEPAGNASASA [FS-2686],3.13,3.86 (active),4.66 (active)
